Test [1] concerns the target Calcium/calmodulin-dependent protein kinase type II subunit alpha (Homo sapiens) (UniProt Q9UQM7). To be noted: at 1 µM.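 Note: reported value is a mean percent inhibition of CAMK2A.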
Test [2] deals with Calcium/calmodulin-dependent protein kinase type II subunit delta (Homo sapiens) (UniProt Q13557). The conditions noted are these: at 0.1 µM.
Test [3] shares this target. To be noted: at 1 µM.
For test [4], the target named is T1, Calcium/calmodulin-dependent protein kinase type IV (Homo sapiens) (UniProt Q16566).
T1 sequence (whole entry): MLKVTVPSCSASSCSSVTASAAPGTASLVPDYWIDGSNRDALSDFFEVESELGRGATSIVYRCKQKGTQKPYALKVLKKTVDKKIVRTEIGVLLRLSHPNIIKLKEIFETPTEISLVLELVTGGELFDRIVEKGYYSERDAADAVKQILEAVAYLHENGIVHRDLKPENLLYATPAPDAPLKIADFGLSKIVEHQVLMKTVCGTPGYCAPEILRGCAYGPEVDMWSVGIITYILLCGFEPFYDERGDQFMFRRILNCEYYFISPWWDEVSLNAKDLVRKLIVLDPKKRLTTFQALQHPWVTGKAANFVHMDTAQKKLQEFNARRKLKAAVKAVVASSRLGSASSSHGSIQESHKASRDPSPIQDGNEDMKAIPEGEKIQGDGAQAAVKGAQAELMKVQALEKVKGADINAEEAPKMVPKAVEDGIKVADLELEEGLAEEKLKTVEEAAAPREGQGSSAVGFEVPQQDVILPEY
The conditions noted are these: at 0.1 µM.

For test [5], the target named is T1, Calcium/calmodulin-dependent protein kinase type IV (Homo sapiens). To be noted: at 1 µM.
Test [6] has as its target T2, Serine/threonine-protein kinase Chk1 (Homo sapiens) (UniProt O14757).
T2 sequence (whole entry): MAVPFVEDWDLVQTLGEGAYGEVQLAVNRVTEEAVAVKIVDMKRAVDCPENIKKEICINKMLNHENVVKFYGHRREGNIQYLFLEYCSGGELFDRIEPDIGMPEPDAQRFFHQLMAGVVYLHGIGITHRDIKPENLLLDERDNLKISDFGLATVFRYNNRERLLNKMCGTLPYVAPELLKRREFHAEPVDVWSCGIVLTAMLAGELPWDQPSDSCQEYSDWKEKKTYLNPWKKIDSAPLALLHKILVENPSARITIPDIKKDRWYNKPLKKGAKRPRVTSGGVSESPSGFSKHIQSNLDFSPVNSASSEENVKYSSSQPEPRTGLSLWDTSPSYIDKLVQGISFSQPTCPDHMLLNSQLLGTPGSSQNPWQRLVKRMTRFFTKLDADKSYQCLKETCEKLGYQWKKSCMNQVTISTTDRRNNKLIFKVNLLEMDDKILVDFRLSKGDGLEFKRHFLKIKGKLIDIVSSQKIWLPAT
To be noted: at 0.1 µM.

In test [7] the target is T2, Serine/threonine-protein kinase Chk1 (Homo sapiens). To be noted: at 1 µM.
Test [8] concerns the target Serine/threonine-protein kinase Chk2 (Homo sapiens) (UniProt O96017). The conditions noted are these: at 0.1 µM.
Test [9] shares this target. To be noted: at 1 µM.
Test [10] concerns the target Death-associated protein kinase 1 (Homo sapiens) (UniProt P53355). To be noted: at 0.1 µM.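 Note: reported figure is the mean inhibition of DAPK1.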

Calcium/calmodulin-dependent protein kinase type II subunit delta (Homo sapiens), sequence (Q13557 whole entry): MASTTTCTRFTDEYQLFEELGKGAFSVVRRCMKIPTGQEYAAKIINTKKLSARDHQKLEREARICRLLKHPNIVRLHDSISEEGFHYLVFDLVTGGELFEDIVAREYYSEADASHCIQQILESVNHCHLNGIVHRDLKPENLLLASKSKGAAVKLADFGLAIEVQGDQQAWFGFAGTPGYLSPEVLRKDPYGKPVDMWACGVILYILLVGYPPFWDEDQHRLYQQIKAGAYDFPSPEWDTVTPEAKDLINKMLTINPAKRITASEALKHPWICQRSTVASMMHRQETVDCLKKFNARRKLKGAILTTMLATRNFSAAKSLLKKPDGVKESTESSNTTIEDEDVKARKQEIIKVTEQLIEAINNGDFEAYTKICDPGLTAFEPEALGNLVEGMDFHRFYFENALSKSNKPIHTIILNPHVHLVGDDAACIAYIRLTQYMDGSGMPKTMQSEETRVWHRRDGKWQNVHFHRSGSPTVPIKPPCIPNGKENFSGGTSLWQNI
Calcium/calmodulin-dependent protein kinase type II subunit alpha (Homo sapiens), sequence (Q9UQM7 whole entry): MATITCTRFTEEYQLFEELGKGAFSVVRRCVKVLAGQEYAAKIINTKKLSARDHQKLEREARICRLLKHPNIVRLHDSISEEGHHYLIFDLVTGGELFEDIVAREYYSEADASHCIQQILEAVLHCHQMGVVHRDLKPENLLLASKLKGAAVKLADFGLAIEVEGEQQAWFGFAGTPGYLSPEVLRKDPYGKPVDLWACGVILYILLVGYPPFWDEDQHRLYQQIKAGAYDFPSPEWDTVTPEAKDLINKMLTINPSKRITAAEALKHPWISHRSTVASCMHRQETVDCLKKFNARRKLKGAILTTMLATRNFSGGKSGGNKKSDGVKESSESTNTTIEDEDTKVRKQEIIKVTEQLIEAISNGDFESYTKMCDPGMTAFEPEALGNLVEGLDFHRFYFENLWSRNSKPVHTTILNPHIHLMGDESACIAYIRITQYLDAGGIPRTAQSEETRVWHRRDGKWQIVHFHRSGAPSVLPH
Serine/threonine-protein kinase Chk2 (Homo sapiens), sequence (O96017 whole entry): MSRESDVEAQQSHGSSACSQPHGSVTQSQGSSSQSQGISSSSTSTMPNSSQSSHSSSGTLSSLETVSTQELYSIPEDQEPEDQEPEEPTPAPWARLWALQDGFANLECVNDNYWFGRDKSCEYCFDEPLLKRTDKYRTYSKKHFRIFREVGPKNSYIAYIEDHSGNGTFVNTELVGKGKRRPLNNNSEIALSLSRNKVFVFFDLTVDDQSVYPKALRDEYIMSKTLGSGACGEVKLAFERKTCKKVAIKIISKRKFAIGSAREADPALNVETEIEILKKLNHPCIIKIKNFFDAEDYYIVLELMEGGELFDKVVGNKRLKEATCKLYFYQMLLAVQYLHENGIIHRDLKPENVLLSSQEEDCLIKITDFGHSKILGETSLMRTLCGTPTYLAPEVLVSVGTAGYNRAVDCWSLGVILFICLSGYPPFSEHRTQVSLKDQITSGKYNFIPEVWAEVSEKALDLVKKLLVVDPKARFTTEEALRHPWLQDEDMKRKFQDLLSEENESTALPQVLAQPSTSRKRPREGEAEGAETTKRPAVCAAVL
Death-associated protein kinase 1 (Homo sapiens), sequence (P53355 whole entry, looked up): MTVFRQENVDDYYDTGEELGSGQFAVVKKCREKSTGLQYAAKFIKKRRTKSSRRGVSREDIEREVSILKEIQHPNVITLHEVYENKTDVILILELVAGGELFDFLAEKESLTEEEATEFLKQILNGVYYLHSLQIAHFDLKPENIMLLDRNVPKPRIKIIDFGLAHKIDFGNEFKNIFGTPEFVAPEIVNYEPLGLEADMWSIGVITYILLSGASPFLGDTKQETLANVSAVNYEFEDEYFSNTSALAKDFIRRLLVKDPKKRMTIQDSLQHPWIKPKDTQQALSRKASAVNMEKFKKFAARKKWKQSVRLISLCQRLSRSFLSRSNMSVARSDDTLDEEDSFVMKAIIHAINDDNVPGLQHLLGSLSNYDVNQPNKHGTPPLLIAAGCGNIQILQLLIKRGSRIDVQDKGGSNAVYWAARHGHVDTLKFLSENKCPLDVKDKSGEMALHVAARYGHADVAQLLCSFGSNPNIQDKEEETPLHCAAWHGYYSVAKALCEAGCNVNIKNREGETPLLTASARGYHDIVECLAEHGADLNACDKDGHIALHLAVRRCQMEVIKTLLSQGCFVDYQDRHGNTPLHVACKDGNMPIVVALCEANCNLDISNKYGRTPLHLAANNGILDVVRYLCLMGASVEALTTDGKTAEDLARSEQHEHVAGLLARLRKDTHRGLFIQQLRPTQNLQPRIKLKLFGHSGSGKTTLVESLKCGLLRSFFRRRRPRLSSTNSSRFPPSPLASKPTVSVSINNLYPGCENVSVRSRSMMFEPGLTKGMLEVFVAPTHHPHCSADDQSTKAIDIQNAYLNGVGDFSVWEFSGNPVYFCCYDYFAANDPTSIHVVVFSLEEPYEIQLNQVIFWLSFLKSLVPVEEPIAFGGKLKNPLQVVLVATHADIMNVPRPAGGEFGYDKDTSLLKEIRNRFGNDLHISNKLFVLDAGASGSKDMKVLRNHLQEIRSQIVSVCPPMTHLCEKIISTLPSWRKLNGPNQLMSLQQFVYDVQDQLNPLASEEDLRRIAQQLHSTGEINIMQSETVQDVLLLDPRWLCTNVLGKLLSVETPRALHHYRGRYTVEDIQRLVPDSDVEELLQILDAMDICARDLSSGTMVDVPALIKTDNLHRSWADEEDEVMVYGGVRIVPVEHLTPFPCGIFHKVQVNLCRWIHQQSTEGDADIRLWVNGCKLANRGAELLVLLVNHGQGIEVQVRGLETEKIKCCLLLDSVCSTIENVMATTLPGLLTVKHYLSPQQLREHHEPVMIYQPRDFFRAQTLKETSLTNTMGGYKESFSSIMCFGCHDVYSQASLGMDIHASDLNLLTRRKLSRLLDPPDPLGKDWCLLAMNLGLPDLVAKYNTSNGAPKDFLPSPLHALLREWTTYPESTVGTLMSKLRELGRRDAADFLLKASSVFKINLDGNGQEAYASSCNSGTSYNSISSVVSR

Broadly, the inhibition is the change of the read-out against control, counted positive when it falls. Turning to `COc1cccc(-n2nc(C)c3c(N/N=C(\C)c4ccncc4)ncnc32)c1`, the inhibition was -0.32% in [1]; 0.75% in test [2]; 1.55% in test [3]; -0.54% in [4]; 0.81% in test [5]; 0.24% in test [6]. Besides, the inhibition in test [7] came out at 0.57%; in test [8], 0.02%; in test [9], 0.48%; in test [10], 0.32%.

For the compound `Cc1ccc2c(-c3ccnc(Nc4ccc5c(c4)OCCO5)n3)c(-c3ccc(C(F)(F)F)cc3)nn2n1`, the inhibition in test [1] was -1.51%; in [2], 0.22%; in test [3], -0.06%; in test [4] it was 2.15%; in test [5], 0.11%; in test [6], 1.74%. Also, the inhibition in test [7] is 0.1%; in [8], -0.69%; in test [9], -0.6%; in test [10], 2.74%.

Consider `CN(C)C(=O)O[C@@H]1CN[C@@H](C#Cc2cc3ncnc(Nc4ccc(OCc5cccc(F)c5)c(Cl)c4)c3s2)C1`, for which the inhibition is 1.65% in [1]; 1.47% in test [2]; 2.72% in test [3]; 0.93% in [4]; 0.99% in test [5]; -0.23% in test [6]. Besides, the inhibition in test [7] turned out to be 0.16%; in test [8] it was 0.47%; in [9], 1.66%; in test [10] it was 0.93%.

`C[C@@H](Oc1cc(-n2cnc3ccc(OC[C@@H](O)CO)cc32)sc1C(N)=O)c1ccccc1Cl`: the inhibition is 2.24% in test [1]; -0.89% in [2]; 7.31% in test [3]; 1.25% in [4]; 1.44% in [5]; 0.04% in [6]. The inhibition in test [7] is -1.83%; in [8] it was -1.68%; in test [9], -1.71%; in [10] it was -1.62%.

For the compound `NC(=O)c1sc(-n2cnc3ccccc32)cc1OCc1ccccc1Br`, the inhibition was 3.18% in test [1]; 3.32% in test [2]; 7.99% in test [3]; 0.49% in test [4]; 2.57% in test [5]; 9.58% in test [6]. The inhibition was determined as 13.2% in test [7], 7.49% in test [8], 10.5% in [9] and 12.3% in [10].

In the case of `Cc1ccc(Nc2ccnc(Nc3cccc(C(N)=O)c3)n2)cc1O`, the inhibition is 3.19% in test [1]; 2.94% in [2]; 5.54% in test [3]; -0.64% in test [4]; -0.14% in [5]; 1% in test [6]. In addition, the inhibition came to 2.08% in [7], 2.56% in [8], 12.8% in test [9] and 1.62% in [10].

`c1ccc(Cc2nc3ccc(Nc4ncnc5ccccc45)cc3[nH]2)cc1`: the inhibition in [1] is 2%; in test [2], 1.68%; in test [3], 2.41%; in test [4], -2.03%; in test [5], -1.81%; in test [6], 2.86%. In addition, the inhibition in [7] came to 9.39%; in [8], 1.71%; in test [9], 5.02%; in test [10], 3.43%.

With `O=C1Nc2ccc(-c3cccnc3)cc2C1=Cc1cc(Br)c(O)c(Br)c1`, the inhibition in test [1] is 5.84%; in test [2], 3.26%; in test [3], 7.6%; in test [4], 0.54%; in [5], -0.48%; in [6], 3.16%. The inhibition in test [7] is 0.96%; in test [8], 3.4%; in [9] it was 8.93%; in [10] it was 1.41%.

As to `COc1cc2ncnc(Nc3ccc(C)c(O)c3)c2cc1OC`, the inhibition in [1] was 2.74%; in test [2] it was 2.6%; in test [3], 3.68%; in test [4], -1.73%; in test [5], -3.77%; in test [6] it was 4.63%. Further, the inhibition in [7] was determined as 4%; in [8], 5.03%; in [9], 25.5%; in test [10] it was 6.4%.

For the compound `Cc1cc(O)cc(C)c1/C=C/c1cncc(C(=O)N(C)C)c1`, the inhibition stood at 3.57% in test [1]; 3.56% in test [2]; 4.04% in test [3]; 2.13% in test [4]; 0.97% in [5]; 5.84% in [6]. Moreover, the inhibition in test [7] is 2.96%; in test [8], -0.15%; in test [9], 0.11%; in [10], 3.93%.

As to `[O-][S+]1CCN(Cc2ccc(-c3ccc4ncnc(Nc5ccc(OCc6ccccc6)c(Cl)c5)c4c3)o2)CC1`, the inhibition in test [1] is -1.1%; in [2], 0.81%; in [3], 1.03%; in test [4] it was -1.57%; in test [5], -1.23%; in [6], 3.06%. Further, the inhibition is -0.08% in [7], 1.32% in test [8], 2.85% in test [9] and 1.85% in [10].

As for `OCc1ccc(-c2nc(-c3ccccn3)c(-c3ccc4c(c3)OCO4)[nH]2)cc1`, the inhibition in test [1] was 5.43%; in test [2] it was 4.96%; in test [3], 4.65%; in test [4], 0.02%; in test [5], -0.32%; in test [6], 3.36%. In addition, the inhibition in [7] was determined as 3.17%; in [8], 3.25%; in test [9], 4.36%; in test [10] it was 4.31%.

In the case of `Cc1ccc(O)cc1Nc1ccnc2ccc(S(C)(=O)=O)cc12`, the inhibition in test [1] was 6.06%; in [2] it was 3.19%; in test [3], 3.36%; in test [4], -1.1%; in test [5], -1.84%; in [6], 8.75%. Further, the inhibition was determined as 9.21% in test [7], 8.1% in test [8], 15.1% in test [9] and 12.2% in [10].

Turning to `N#Cc1c(NC(=O)c2ccccc2F)sc2c1CCCC2`, the inhibition in test [1] was -0.29%; in [2], -2.56%; in test [3], 1.91%; in test [4], 0.87%; in [5], 1.11%; in [6], -0.69%. Further, the inhibition was -3.66% in [7], -0.83% in [8], -2.63% in test [9] and -1.42% in test [10].

On to `ON=C1CCc2cc(-c3nc(C4CCNCC4)[nH]c3-c3ccncc3)ccc21`, for which the inhibition was found to be 3.5% in [1]; 16.1% in [2]; 2.8% in test [3]; 1.25% in [4]; 1.79% in test [5]; 0.67% in test [6]. The inhibition in [7] is 1.05%; in test [8], 0.01%; in [9], 0.8%; in test [10] it was 0.46%.

With `NS(=O)(=O)c1ccc(-c2cc3ccncc3cc2OCc2ccccc2)cc1`, the inhibition was 2.94% in test [1]; 2.4% in test [2]; 4.59% in test [3]; -1.16% in test [4]; 2.15% in test [5]; 0.26% in [6]. For the same compound, the inhibition stood at 0.12% in [7], 2.85% in test [8], 4.7% in test [9] and 1.1% in [10].

In the case of `COC(=O)c1ccc2c(c1)C(=Cc1cc(Br)c(O)c(Br)c1)C(=O)N2`, the inhibition in test [1] was 5.83%; in test [2], 3.29%; in test [3], 9.61%; in test [4], -0.49%; in test [5], 4.64%; in test [6], 9.68%. Besides, the inhibition in test [7] worked out at 14.6%; in [8], 8.72%; in [9], 20.6%; in test [10], 9.92%.

The values above are taken from ChEMBL document CHEMBL1961873, “Compounds: GSK PKIS; Assays: Nanosyn kinase panel” (2012).
